Bioassay records from PubChem BioAssay.
tim23-1 inh – inhibits growth of tim23-1 mutant yeast. S. cerevisiae tim23-1 growth, BacTiter-Glo luminescence, 24 h. inhibition, % at 20 µM. actives 1.3% (n = 330,000). AID 463212;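 active means growth inhibition of the mutant yeast at or above 50%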;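 further: temperature-sensitive mutant grown at 25 °C; plate controls were DMSO-treated mutant yeast for no effect and medium wells lacking yeast for full effect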
SKKanGAS inh – inhibitors of SKKanGAS S. pyogenes growth in kanamycin (SK-promoter or general growth effect) | actives 1.3% (n = 300,000) | BacTiter-Glo, 6 h | inhibition, % at 7.5 µM;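 active means mean replicate score, as percent of positive control median, at least 50; inconclusive means mean below 50 but one replicate at or above 50; inactive means mean and every replicate below 50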;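 further: strain carries kanamycin resistance gene driven by streptokinase promoter and grows in 40 µg/ml kanamycin; loss of luminescence reflects streptokinase promoter inhibition or plain growth inhibition; 0% = median of DMSO wells and 100% = positive control at its reference dose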
NLRP3 yeast inh – NALP3 inhibition in yeast. AID 2825. Yeast reconstituted NLRP3/ASC/caspase-1, beta-gal luminescence, 24 h. actives 0.39% (n = 330,000). inhibition, % at 10 µM;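 active means inhibition of 50% or more; inactive means inhibition below 50%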;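 further: plate controls were induced DMSO wells for no effect and uninduced yeast grown without galactose for full effect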
PfHsp90 yeast 2 – growth inhibition of yeast expressing Plasmodium Hsp90; actives 0.32% (n = 310,000); S. cerevisiae expressing PfHsp90, BacTiter-Glo ATP, 48 h; yeast lacking PDR1 and PDR3 efflux regulators; inhibition, % at 9.4 µM; AID 504621;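 active means every replicate shows inhibition above about 80%, whatever the replicate mean, limit read from the data; inconclusive means mean inhibition reaches the set limit but some replicate falls short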;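 further: 0% = DMSO neutral controls and 100% = 20 µM radicicol positive controls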
tim10-1 inh – inhibits growth of tim10-1 mutant yeast; inhibition, % at 20 µM; actives 2.2% (n = 330,000); AID 463190; S. cerevisiae tim10-1 ts strain growth, BacTiter-Glo, 24 h;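 active means inhibition of at least 40%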;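 further: mutant grown at 25 °C; 0% = DMSO wells with yeast and 100% = wells holding no yeast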
TIM10 inh – inhibits growth of TIM10 yeast strain; S. cerevisiae TIM10 strain growth, BacTiter-Glo luminescence, 24 h; inhibition, % at 10 µM; actives 1.4% (n = 330,000); AID 463195;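 active means inhibition of 40% or more at the single tested concentration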;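 further: wild-type TIM10 isogenic control strain grown at permissive 25 °C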
tim10-1 conf – tim10-1 yeast growth inhibition, confirmed. shares compounds with tim10-1 inh. S. cerevisiae tim10-1 ts strain growth, BacTiter-Glo, 24 h. inhibition, % at 20 µM. actives 56% (n = 7,400);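 active means inhibition of yeast growth at or above a set limit in either of two repeat tests at 20 µM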;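 further: tim10-1 mutant grown at permissive 25 °C to find synthetic lethal compounds; 0% = DMSO yeast wells and 100% = medium wells without yeast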
Active calls of the source: *; ? = inconclusive; . = not tested or not shown. Rows were chosen to be rich in hits. Some 4.6% of all compounds tested hit in one or more screens of this group.

SMILES	tim23-1 inh	SKKanGAS inh	NLRP3 yeast inh	PfHsp90 yeast 2	tim10-1 inh	TIM10 inh	tim10-1 conf
CN(CC(=O)Nc1ccc(S(=O)(=O)N2CCCC2)cc1)Cc1ccc(Cl)cc1Cl	33	5	-4	7	46*	3	22
COCc1ccc(-c2c(-c3ccccc3OC)sc3cc4c(cc23)OCO4)cc1	13	.	-7	-15	14	3	.
C/C(CC(=O)Nc1ccc(C)c(Cl)c1)=N\NC(=O)c1ccco1	45	3	12	-8	41*	31	0
CCOC(=O)Cc1csc(NC(=O)c2cc(-c3ccncc3)nc3ccccc23)n1	36	.	19	3	39	20	.
NN=C1c2ccccc2-c2ccc(N)cc21	.	.	.	-1	.	.	.
CCCCOc1ccc(C(=O)C(CN2CCOCC2)c2ccccc2)cc1 (configuration not stated)	1	2	24	-14	44*	34	35*
COc1ccc2c(COC(=O)CNC(=O)C34CC5CC(CC(C5)C3)C4)cc(=O)oc2c1	29	7	15	17	42*	19	27
O=C(c1ccc2nc(N3CCOCC3)sc2c1)N1CCC(Cc2ccccc2)CC1	49	-1	41	-11	54*	39	43*
CN(Cc1ccccc1)C(=O)CSc1nc2c(c(C(F)(F)F)n1)CCc1ccccc1-2	22	29	12	-136	44*	4	21
Cc1cccc2sc(NC(=O)C3c4ccccc4Oc4ccccc43)nc12	36	30	-1	.	41*	33	33*
COc1cc2ccccc2cc1C(=O)N(CCN(C)C)c1nc2ccc(C)cc2s1	20	5	25	5	42*	32	14
CC1(C)CCC(=NNC(N)=S)CC1	.	.	.	-21	.	.	.
O=C(O)c1cccc(NS(=O)(=O)c2ccc(C3CCCCC3)cc2)c1	3	9	16	-12	-4	14	.
COC(=O)C(NC(=O)CCc1c(C)nc2c(c(C)nn2-c2ccccc2)c1C)C(C)C (configuration not stated)	16	-7	0	4	27	-2	.
COC(=O)c1c(NC(=O)Cn2cnc([N+](=O)[O-])n2)sc2c1CCC(C)C2 (configuration not stated)	44	1	28	-37	50*	32	28
Cc1nc2cc(Cl)ccc2n1-c1ccccc1	24	-7	13	-1	47*	-4	19
CCOc1ccc(S(=O)(=O)NC(Cc2c[nH]c3ccccc23)C(=O)O)cc1 (configuration not stated)	-4	5	15	-17	17	9	.
NS(=O)(=O)c1ccc(CCNCc2ccccc2OCc2ccc(F)cc2)cc1	6	-1	5	-6	15	-13	.
CCOC(=O)c1c(C)oc2ccc(NS(=O)(=O)c3cccs3)cc12	37	2	-1	-32	42*	29	21
CN(CC(=O)Nc1ccc(Cl)c(C(F)(F)F)c1)C(=O)c1cccc2cccnc12	27	.	18	-1	19	3	.
CCOC(=O)N1CCN(S(=O)(=O)c2ccc(C(=O)NNc3nc4cc(C)cc(C)c4s3)cc2)CC1	11	23	8	-21	42*	-14	8
COc1ccc(N2CCN(C(=O)CCCN3C(=O)c4cccc5cccc(c45)C3=O)CC2)cc1	46	-14	20	.	49*	34	19
O=C(Oc1ccc(C(=S)N2CCCCC2)cc1)c1ccccc1F	38	-2	3	-9	56*	24	28
S=C(NCCC(c1ccccc1)c1ccccc1)Nc1ccc(Cl)cc1	27	117*	30	18	55*	34	20
Brc1ccc(-c2nnc(-c3cccnc3)c3conc23)cc1	44	6	31	.	51*	18	15
SMILES	tim23-1 inh	SKKanGAS inh	NLRP3 yeast inh	PfHsp90 yeast 2	tim10-1 inh	TIM10 inh	tim10-1 conf
Cc1cc(OCC(=O)NNC(=O)CCc2ccccc2)ccc1Br	-15	0	12	-20	0	-17	.
Cc1cc(C)n(-c2nnc(NC34CC5CC(CC(C5)C3)C4)nn2)n1	47	-22	2	-45	57*	29	42*
N/C(=N\OC(=O)c1ccccc1Cl)c1cccnc1	15	-6	11	-11	10	13	.
COc1ccc(C(=O)NC2CCCc3c2cnn3-c2cc(F)cc(F)c2)c(OC)c1OC (configuration not stated)	39	8	5	-32	41*	12	28*
COc1ccc(CNC(=O)CCn2c(=O)oc3ccccc32)c(OC)c1	4	0	-6	-10	11	3	.
Cc1ccc(-c2cc(C(F)F)nc(NCC3CCCO3)n2)cc1 (configuration not stated)	11	3	34	.	11	0	.
Cc1ccc(-n2c(C)cc(=O)cc2C)cc1[N+](=O)[O-]	4	6	-2	-9	-4	6	.
CC(=O)Nc1ccc(NC(=O)c2sc3nc4n(c(=O)c3c2C)CCCCC4)cc1	15	10	14	-9	14	10	.
CC1(C)CC2CC(C)(CN2Cc2c(O)ccc3ccccc23)C1 (configuration not stated)	20	4	-6	17	36	7	.
O=C(N/N=C1\CCCc2c1[nH]c1ccc(Cl)cc21)c1ccncc1	15	1	5	-18	-37	-46	.
CCN(CC)C(=O)CSc1nnc(-c2cc(-c3ccc(Cl)cc3)nc3ccccc23)o1	18	14	13	13	4	0	.
CS(=O)(=O)c1ccc([C@@H](O)[C@@H](CF)NC(=O)C(Cl)Cl)cc1	8	.	-8	10	6	6	.
Cc1cc(SCC(=O)NC(=O)NCc2ccco2)nc2ccccc12	48	8	11	.	43*	32	35*
O=c1c2c(n3cnnc3n1-c1ccccc1)-c1ccccc1CC21CCCC1	43	0	12	-13	39	38	.
N#CC1(Nc2cccc(Br)c2)C(=O)Nc2ccccc21 (configuration not stated)	37	5	14	12	42*	39	38*
CCCOc1ccc(C(=O)C(CN2CCCC2)c2ccccc2)cc1 (configuration not stated)	.	-2	.	25	.	.	.
COc1ncnc2sc(-c3ccccc3)cc12	25	5	38	-16	-14	-1	.
COc1ccc(CC(=O)OCC(=O)NCCc2ccccc2)cc1OC	6	-1	6	-14	20	-26	.
O=C(c1ccc(CS(=O)Cc2cccc(Cl)c2)o1)N1CCN(C2CCCCC2)CC1 (configuration not stated)	-12	-4	3	2	-5	-13	.
CN(C)CCCN(C(=O)c1nc2ccccc2s1)c1nc2ccc(F)cc2s1	18	-3	10	-18	-3	12	.
